For 36 compounds, cell number and H1.0 immunofluorescence intensity results are on record in the supplement of paper PMC7156485.

Each structure is given as a SMILES string. ± gives the standard deviation of the averaged measurements.

What all share (conditions): concentration: 10 µM; 24 h
Test [1] concerns HCC1569. In words: cell number relative to DMSO (% of DMSO); higher = more cells (less growth inhibition / toxicity). The method, boiled down: (§1)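 Cell number or H1.0 nuclear intensity appears as percent of the plate control, based on the median of replicates. Measurements came from HCC1569 and TDF cells exposed in triplicate to compounds at 10 µM for 24 h at 37 °C, then imaged in six fields per well at ×10. Positional effects were smoothed out of HCC1569 values.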

Test [2] deals with TDF. Described as above. The method, boiled down:
as §1

Test [3] concerns TDF. Kind of test: H1.0 immunofluorescence intensity relative to DMSO (% of DMSO); higher = stronger H1.0 induction, active = 120 or more. Put shortly:
as §1

For test [4], the system named is HCC1569. Kind of test: H1.0 immunofluorescence intensity relative to DMSO (% of DMSO); higher = stronger H1.0 induction, active = 140 or more. Put shortly: as §1
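Wherever H1.0 immunofluorescence intensity relative to DMSO is given: TDF is a line of transformed human dermal fibroblasts of mesenchymal origin.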
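Wherever cell number relative to DMSO is given: TDF denotes transformed human dermal fibroblasts of mesenchymal origin.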

With `CCSC(N)=Nc1ccc(C(F)(F)F)cc1.Cl` [TFPI hydrochloride], the values for the cell number in the test on HCC1569 [1] and with TDF [2] were 79.3 and 90.8, respectively. In addition, the H1.0 immunofluorescence intensity with TDF [3] is 99.6 (inactive); with HCC1569 [4] it was 132 (inactive).
For the compound `CC(C(=O)O)c1cccc(Oc2ccccc2)c1` (centres undefined) [Fenoprofen], the cell number in the test with HCC1569 [1] is 102; in the test with TDF [2] it was 101. The values for the H1.0 immunofluorescence intensity in the test with TDF [3] and in the test with HCC1569 [4] were 94.2 (inactive) and 120 (inactive), respectively.
Regarding `CCCCCCCCCCCCCCCCOCC(COCC(F)(F)F)OP(=O)([O-])OC.[Li+]` (centres undefined), the values for the cell number with HCC1569 [1] and in the test on TDF [2] were 102 and 93.8, respectively. For the same compound, the H1.0 immunofluorescence intensity is 99.5 (inactive) in the test with TDF [3] and 92.3 (inactive) with HCC1569 [4].
Consider `O=c1[nH]c(=O)n(C2CCCO2)cc1F` (centres undefined) [Ftorafur], for which the cell number in the test with HCC1569 [1] amounted to 104; in the test on TDF [2], 102. Moreover, the H1.0 immunofluorescence intensity is 99.6 (inactive) in the test on TDF [3] and 103 (inactive) in the test on HCC1569 [4].
With `CC(C)CC(NC(=O)C(O)C(N)Cc1ccccc1)C(=O)O.Cl` (centres undefined) [Bestatin hydrochloride], the cell number stood at 101 in the test on HCC1569 [1] and 104 in the test on TDF [2]. Further, the H1.0 immunofluorescence intensity in the test with TDF [3] is 96.3 (inactive); in the test with HCC1569 [4] it was 99.6 (inactive).
The corresponding values for `CCN1CCCC1CNC(=O)c1cc(S(N)(=O)=O)ccc1OC` [(S)-(-)-Sulpiride] are 99.3, 98.1, 99.8 (inactive) and 101 (inactive).
Turning to `C=CC(=O)c1ccc2ccccc2c1`, the cell number in the test with HCC1569 [1] is 99.7; in the test on TDF [2], 92. Moreover, the H1.0 immunofluorescence intensity in the test with TDF [3] is 103 (inactive); in the test with HCC1569 [4] it was 113 (inactive).
Take `O=C(NNC(=O)c1ccc(CNS(=O)(=O)c2ccc(F)c(Cl)c2)cc1)c1ccccc1`: the cell number in the test with HCC1569 [1] is 103; in the test with TDF [2], 113. Besides, the H1.0 immunofluorescence intensity is 95.9 (inactive) with TDF [3] and 105 (inactive) in the test on HCC1569 [4].
On to `O=[N+]([O-])c1cccc2cn[nH]c12` [7-Nitroindazole], for which the cell number came out at 105 in the test on HCC1569 [1] and 109 in the test on TDF [2]. The H1.0 immunofluorescence intensity was 90.5 (inactive) in the test with TDF [3] and 92.6 (inactive) in the test on HCC1569 [4].
The corresponding values for `COc1ccc(-c2cc(=O)c3ccc(O)cc3o2)cc1` [Pratol] are 98.5, 87.4, 94 (inactive) and 105 (inactive).
Regarding `CCCCCCC=CCCCCCCCCCC(=O)O` [11(Z)-Octadecenoic acid], the cell number with HCC1569 [1] came to 99.8; in the test on TDF [2] it was 101. The H1.0 immunofluorescence intensity with TDF [3] was 112 (inactive); in the test on HCC1569 [4] it was 105 (inactive).
Consider `CC(=O)C1CCC2C3CC=C4CC(O)CCC4(C)C3CCC12C` (centres undefined) [Pregnenolone], for which the cell number with HCC1569 [1] and in the test on TDF [2] was 102 in each case. The H1.0 immunofluorescence intensity was 95.7 (inactive) in the test on TDF [3] and 112 (inactive) in the test on HCC1569 [4].
For `CC(C)COCC(CN(Cc1ccccc1)c1ccccc1)N1CCCC1.Cl` (centres undefined) [Bepridil.HCl], the cell number with HCC1569 [1] was determined as 102; in the test with TDF [2], 103. Further, the H1.0 immunofluorescence intensity in the test with TDF [3] is 93.1 (inactive); with HCC1569 [4], 99.1 (inactive).
In the case of `CC1=NC(=NNc2ccc(S(=O)(=O)[O-])cc2S(=O)(=O)[O-])C(COP(=O)([O-])[O-])=C(C=O)C1=O.[Na+].[Na+].[Na+].[Na+]`, the cell number in the test on HCC1569 [1] came out at 102; in the test on TDF [2], 103. Further, the H1.0 immunofluorescence intensity was 90.1 (inactive) with TDF [3] and 97.3 (inactive) with HCC1569 [4].
`CS(=O)(=O)O.CSc1ccc2c(c1)C(N1CCN(C)CC1)Cc1ccccc1S2` (centres undefined) [Methiothepin mesylate]: the cell number with HCC1569 [1] turned out to be 91.1; in the test on TDF [2] it was 102. The values for the H1.0 immunofluorescence intensity in the test with TDF [3] and with HCC1569 [4] were 111 (inactive) and 128 (inactive), respectively.
Regarding `CC(O)C(O)C1CNc2[nH]c(N)nc(=O)c2N1.Cl.Cl` [(6R)-5,6,7,8-Tetrahydro-L-biopterin hydrochloride], the cell number was 105 with HCC1569 [1] and 110 with TDF [2]. The H1.0 immunofluorescence intensity in the test on TDF [3] is 89.2 (inactive); in the test on HCC1569 [4], 103 (inactive).
Take `O=C([O-])C=CC(O)c1ccc(Cl)cc1.[Na+]` (centres undefined): the cell number in the test with HCC1569 [1] amounted to 105; with TDF [2] it was 97.4. For the same compound, the H1.0 immunofluorescence intensity in the test with TDF [3] was 95.7 (inactive); in the test with HCC1569 [4], 92.9 (inactive).
Take `CC(COc1ccccc1)N(CCCl)Cc1ccccc1.Cl` (centres undefined) [Phenoxybenzamine.HCl]: the results for the cell number in the test on HCC1569 [1] and in the test with TDF [2] were 106 and 103, respectively. Moreover, the H1.0 immunofluorescence intensity was 97.7 (inactive) in the test on TDF [3] and 102 (inactive) in the test on HCC1569 [4].
Consider `CC(C)NCC(O)COc1cccc2[nH]ccc12` (centres undefined) [Pindolol], for which the values for the cell number in the test with HCC1569 [1] and in the test on TDF [2] were 98 ± 3.1 and 94.3 ± 2.5, respectively. The results for the H1.0 immunofluorescence intensity in the test on TDF [3] and in the test on HCC1569 [4] were 98.8 (inactive) and 110 (inactive), respectively.
The corresponding values for `COc1cc(SC)ccc1C(=O)N1CCC(Cc2ccccc2)CC1` [p38 MAP Kinase Inhibitor VI, JX401] are 104, 101, 96.9 (inactive) and 117 (inactive).
Consider `Nc1nccc(-c2c(-c3ccc(F)cc3)ncn2C2CCNCC2)n1`, for which the cell number was 84.5 in the test on HCC1569 [1] and 89.4 with TDF [2]. The H1.0 immunofluorescence intensity in the test on TDF [3] was 88.6 (inactive); in the test with HCC1569 [4] it was 143 (active).
The corresponding values for `COc1ccc(S(=O)(=O)Nc2cc(Cl)cc(Cl)c2OC)cc1N1CCNCC1.Cl` are 100, 100, 93.4 (inactive) and 99.9 (inactive).
`CCCCCCCCCCCCCCCC(=O)NC(CN1CCOCC1)C(O)c1ccccc1` (racemic): the results for the cell number in the test with HCC1569 [1] and in the test on TDF [2] were 103 and 94.8, respectively. Besides, the H1.0 immunofluorescence intensity with TDF [3] was 97.6 (inactive); in the test with HCC1569 [4], 102 (inactive).
As to `COc1cc2c(c(OC)c1OC)-c1c(cc3c(c1OC)OCO3)C[C@H](C)[C@@](C)(O)C2`, the cell number with HCC1569 [1] was 97.6; in the test on TDF [2] it was 95.4. For the same compound, the figures for the H1.0 immunofluorescence intensity with TDF [3] and in the test on HCC1569 [4] were 96.3 (inactive) and 101 (inactive), respectively.
The corresponding values for `C[C@@H]1CCN(C(=O)CC#N)C[C@@H]1N(C)c1ncnc2[nH]ccc12` are 103, 109, 79 (inactive) and 96.3 (inactive).
The corresponding values for `CN(C)CCC=C1c2ccccc2COc2ccccc21.Cl` [Doxepin hydrochloride] are 100, 95.2, 93.1 (inactive) and 97.5 (inactive).
Turning to `O=C(O)C1CCCNC1` (racemic), the cell number in the test on HCC1569 [1] is 109; in the test with TDF [2] it was 103. For the same compound, the H1.0 immunofluorescence intensity in the test on TDF [3] was 97 (inactive); with HCC1569 [4] it was 92.1 (inactive).
As for `Nc1nc2ccc(Cl)cc2n2c(-c3ccccc3)nnc12` [8-chloro-1-phenyl[1,2,4]triazolo[4,3-a]quinoxalin-4-ylamine], the cell number in the test on HCC1569 [1] was 104; in the test on TDF [2] it was 102. Further, the H1.0 immunofluorescence intensity with TDF [3] was 93.9 (inactive); in the test with HCC1569 [4] it was 99 (inactive).
On to `CCCCCC(O)C=CC1C(O)CC(O)C1CC=CCCCC(=O)O` (centres undefined) [9b,11a Prostaglandin F2], for which the cell number came to 100 in the test with HCC1569 [1] and 98 with TDF [2]. For the same compound, the values for the H1.0 immunofluorescence intensity in the test on TDF [3] and in the test on HCC1569 [4] were 93.3 (inactive) and 97.5 (inactive), respectively.
For the compound `Cc1cc(C2CCCCC2)n(O)c(=O)c1.NCCO` [Ciclopirox ethanolamine], the figures for the cell number in the test on HCC1569 [1] and in the test on TDF [2] were 78.7 and 58.8, respectively. The H1.0 immunofluorescence intensity is 93.2 (inactive) with TDF [3] and 102 (inactive) in the test on HCC1569 [4].
Turning to `CCCn1c(=O)c2[nH]c(-c3ccc(S(=O)(=O)O)cc3)nc2n(CCC)c1=O` [1,3-Dipropyl-8-p-sulfophenylxanthine], the cell number was determined as 104 in the test with HCC1569 [1] and 106 with TDF [2]. The H1.0 immunofluorescence intensity with TDF [3] was 90.4 (inactive); in the test on HCC1569 [4] it was 92.6 (inactive).
As for `C=C(C)C1CCC2(C(=O)O)CCC3(C)C(CCC4C5(C)CCC(O)C(C)(C)C5CCC43C)C12` (centres undefined) [Betulinic acid], the cell number in the test with HCC1569 [1] was 101; with TDF [2], 108. In addition, the H1.0 immunofluorescence intensity is 96.3 (inactive) in the test with TDF [3] and 97 (inactive) in the test on HCC1569 [4].
The corresponding values for `c1ccc(C2CN3CCSC3=N2)cc1` (centres undefined) [Levamisole] are 98.3, 94.6, 102 (inactive) and 92.1 (inactive).
`CCCNCC(O)COc1ccccc1C(=O)CCc1ccccc1.Cl` (centres undefined) [Propafenone hydrochloride]: the values for the cell number in the test on HCC1569 [1] and with TDF [2] were 95.4 and 103, respectively. The H1.0 immunofluorescence intensity with TDF [3] is 99.2 (inactive); with HCC1569 [4] it was 102 (inactive).
`CC(C)OC(=O)CCCC=CCC1C(O)CC(O)C1CCC(O)CCc1ccccc1` (centres undefined) [Latanoprost]: the values for the cell number with HCC1569 [1] and in the test on TDF [2] were 103 and 108, respectively. In addition, the values for the H1.0 immunofluorescence intensity in the test on TDF [3] and in the test with HCC1569 [4] were 86.7 (inactive) and 105 (inactive), respectively.
As for `CN1CCc2cccc3c2C1Cc1ccc(O)c(O)c1-3.Cl` [(R)-(-)-Apomorphine.HCl], the cell number in the test on HCC1569 [1] was 98.4; with TDF [2] it was 98.9. The H1.0 immunofluorescence intensity in the test with TDF [3] is 89.1 (inactive); with HCC1569 [4], 103 (inactive).
